From PubChem BioAssay (NCATS)
Records with an inconclusive call do not appear. Activity calls are given as the source filed them. Unless noted, calls come from the whole dose curve; as a rule, active = well fitted curve in the direction sought with a large enough effect; inconclusive = small, poorly fitted or top-dose-only effect, or another doubt; inactive = no such curve, though single readings can be large; an effect the other way counts as inactive or inconclusive.

What was measured:
[1] = test system: MKL-2; assay: qHTS assay to identify novel small-molecules to repurpose for Merkel cell carcinoma treatment (AID 1296009); details: MCC and control cell lines, CellTiter-Glo viability, 72 h; series mostly up to 46 µM; note: nearly all actives have a fitted effect of over 60% in size; note: potency is the fitted concentration of half-maximal effect
Method in brief: (§1)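 Cell viability, measured as CellTiter-Glo luminescence, was normalized between DMSO and no-cell wells. The cells had been exposed to 8- or 11-point compound dilutions for 72 hr at 37 degree celsius.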

[2] = test system: UISO; assay: as above; details: MCC and control cell lines, CellTiter-Glo viability, 72 h; series mostly up to 46 µM
Method in brief: as §1

[3] = test system: WaGa; assay: as above; details: MCC and control cell lines, CellTiter-Glo viability, 72 h; series mostly up to 46 µM
Method in brief: as §1

[4] = test system: C33A; assay: Primary qHTS to identify gynecologic anti-cancer compounds using libraries of approved drugs and bioactive compounds (AID 1345084); details: Gynecologic cancer cell panel viability, ATPlite luminescence, 48 h; series mostly up to 57.5 µM; note: nearly all actives have a fitted effect of over 55% in size; note: potency is the fitted concentration of half-maximal effect
Method in brief: (§2)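 Luminescence from the ATPlite ATP-monitoring reagent indicates viable cell number; lower signal means cytotoxicity. Cells received compound 16 h after seeding and were exposed for 48 h across five concentrations.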

[5] = test system: CASKI; assay: as above; details: Gynecologic cancer cell panel viability, ATPlite luminescence, 48 h; series mostly up to 57.5 µM
Method in brief: as §2

[6] = test system: Es-2; assay: as above; details: Gynecologic cancer cell panel viability, ATPlite luminescence, 48 h; series mostly up to 57.5 µM
Method in brief: as §2

[7] = test system: HeLa; assay: as above; details: Gynecologic cancer cell panel viability, ATPlite luminescence, 48 h; series mostly up to 57.5 µM
Method in brief: as §2

[8] = test system: Hek293T; assay: as above; details: Gynecologic cancer cell panel viability, ATPlite luminescence, 48 h, control line for the selectivity index; series mostly up to 57.5 µM
Method in brief: as §2

[9] = test system: JEG-3; assay: as above; details: Gynecologic cancer cell panel viability, ATPlite luminescence, 48 h; series mostly up to 57.5 µM
Method in brief: as §2

[10] = test system: OV90; assay: as above; details: Gynecologic cancer cell panel viability, ATPlite luminescence, 48 h; series mostly up to 57.5 µM
Method in brief: as §2

[11] = test system: PA-1; assay: as above; details: Gynecologic cancer cell panel viability, ATPlite luminescence, 48 h; series mostly up to 57.5 µM
Method in brief: as §2

[12] = test system: Tov-21-G; assay: as above; details: Gynecologic cancer cell panel viability, ATPlite luminescence, 48 h; series mostly up to 57.5 µM
Method in brief: as §2

[13] = test system: Tov112D; assay: as above; details: Gynecologic cancer cell panel viability, ATPlite luminescence, 48 h; series mostly up to 57.5 µM
Method in brief: as §2

[14] = Drug repurposing screens with cells derived from glioblastoma tumor samples (AID 1345199); details: GBM patient neurospheres viability, ATP luminescence, 48 h; note: nearly all actives have a fitted effect of over 40% in size; note: potency is the fitted concentration of half-maximal effect; for activity, negative = cell killing: % is set by controls: 0 for no effect and ±100 for the full control effect
Method in brief: (§3)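 Primary testing used CD133+ neurospheres from four GBM patients, seven concentrations, 48 h exposure and ATP-based viability; confirmation added three slower-growing patient lines.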

[15] = test system: astro; assay: as above; details: viability, ATP luminescence, 48 h; series mostly up to 45.9 µM
Method in brief: as §3

[16] = target: Nuclear receptor subfamily 1 group I member 2 (Rattus norvegicus) (UniProt Q9R1A7); assay: qHTS assay for small molecule activators of the rat pregnane X receptor (rPXR) signaling pathway (AID 651751; call rule not given here; note: 0% is about no effect); details: rPXR reporter cells, luciferase (One-Glo), 24 h
Chain of Nuclear receptor subfamily 1 group I member 2 (Rattus norvegicus) (Q9R1A7 whole entry, looked up): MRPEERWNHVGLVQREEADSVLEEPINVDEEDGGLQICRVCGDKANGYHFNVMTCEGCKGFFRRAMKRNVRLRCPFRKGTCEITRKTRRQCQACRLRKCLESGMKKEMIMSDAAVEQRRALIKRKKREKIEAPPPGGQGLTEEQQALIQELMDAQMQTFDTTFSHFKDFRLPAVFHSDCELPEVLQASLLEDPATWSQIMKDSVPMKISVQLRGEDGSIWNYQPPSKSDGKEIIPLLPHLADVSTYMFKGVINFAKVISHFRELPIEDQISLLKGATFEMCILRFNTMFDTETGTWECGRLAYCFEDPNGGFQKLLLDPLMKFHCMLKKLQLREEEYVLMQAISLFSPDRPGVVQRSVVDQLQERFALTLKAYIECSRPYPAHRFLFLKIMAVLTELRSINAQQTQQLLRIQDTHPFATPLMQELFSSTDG

[17] = qHTS assay for small molecule activators of the human pregnane X receptor (PXR) signaling pathway (AID 720659; call rule not given here; note: 0% is about no effect)
[18] = test system: NIH3T3; assay: qHTS assay to identify novel small-molecules to repurpose for Merkel cell carcinoma treatment (AID 1296009); details: MCC and control cell lines, CellTiter-Glo viability, 72 h; at 44.8 µM (top of the series) unless noted; note: nearly all actives have a fitted effect of over 60% in size; note: potency is the fitted concentration of half-maximal effect
Method in brief: as §1

[19] = test system: SKOV3; assay: Primary qHTS to identify gynecologic anti-cancer compounds using libraries of approved drugs and bioactive compounds (AID 1345084); details: Gynecologic cancer cell panel viability, ATPlite luminescence, 48 h; series mostly up to 57.5 µM; note: nearly all actives have a fitted effect of over 55% in size; note: potency is the fitted concentration of half-maximal effect
Method in brief: as §2

[20] = test system: CAOV3; assay: as above; details: Gynecologic cancer cell panel viability, ATPlite luminescence, 48 h; series mostly up to 57.5 µM
Method in brief: as §2

[21] = at 45.9 µM (top of the series), tumour line B
[22] = at 45.9 µM (top of the series), tumour line D
[23] = at 46 µM (top of the series), tumour line A
[24] = at 108 µM (top of the series), tumour line B
[25] = at 108 µM (top of the series), tumour line D

Nc1ccccc1C(=O)O
inactive: Potency [1] | Potency [2] | Potency [3] | Potency [4] | outcome [5] | Potency [6] | Potency [7] | outcome [8] | outcome [9] | Potency [10] | Potency [11] | Potency [12] | Potency [13] | activity, negative = cell killing [14, 21] 2.36% | activity, negative = cell killing [14, 22] -8.9% | activity, negative = cell killing [14, 23] -2.87% | Potency [15] | max response [16] -1.41% | outcome [17]

CCCCC/C=C\C/C=C\C/C=C\C/C=C\CCCC(=O)NCC(=O)O
inactive: outcome [18] | Potency [2] | Potency [3] | Potency [4] | outcome [5] | Potency [6] | Potency [7] | outcome [8] | outcome [9] | Potency [10] | Potency [11] | Potency [12] | Potency [13] | activity, negative = cell killing ([14]; at 4.17 µM (top of the series), tumour line A) -24.5% | activity, negative = cell killing ([14]; at 4.17 µM (top of the series), tumour line B) -4.38% | activity, negative = cell killing ([14]; at 4.17 µM (top of the series), tumour line D) -5.18% | activity, negative = cell killing [15] 0.313% [at 4.17 µM]

COc1cc(OC)c(OC)cc1C=O
inactive: Potency [1] | Potency [2] | Potency [3] | Potency [4] | outcome [5] | Potency [6] | Potency [7] | outcome [8] | outcome [9] | Potency [10] | Potency [11] | outcome [19] | Potency [12] | Potency [13] | activity, negative = cell killing ([14]; at 91.6 µM (top of the series), tumour line B) -6.05% | Potency [15] | max response [16] 5.78% | outcome [17]

COc1cccc(C(=O)CCN[C@@H](C)[C@H](O)c2ccccc2)c1
active: Potency [1] 15 µM | Potency ([14]; tumour line A) 28.2 µM | Potency ([14]; tumour line B) 22.4 µM | Potency ([14]; tumour line D) 22.4 µM
inactive: Potency [4] | outcome [20] | outcome [5] | Potency [6] | Potency [7] | outcome [8] | outcome [9] | Potency [11] | outcome [19] | Potency [12] | Potency [13]

COc1ccc2c(c1OC)C(=O)O[C@H]2[C@@H]1c2cc3c(cc2CCN1C)OCO3
inactive: Potency [1] | Potency [2] | Potency [3] | Potency [4] | outcome [5] | Potency [6] | Potency [7] | outcome [8] | outcome [9] | Potency [10] | Potency [11] | Potency [12] | Potency [13] | activity, negative = cell killing [14, 21] 0.565% | activity, negative = cell killing [14, 22] -4.13%

C[C@@H]1CC2=CC(=O)CC[C@@H]2[C@H]2CC[C@@]3(C)[C@@H](CC[C@]3(C)O)[C@@H]21
inactive: Potency [1] | Potency [2] | Potency [3] | Potency [4] | outcome [5] | Potency [6] | Potency [7] | outcome [8] | outcome [9] | Potency [11] | outcome [19] | Potency [12] | Potency [13]

O=c1c(C2CC(c3ccc(-c4ccc(Br)cc4)cc3)Cc3ccccc32)c(O)sc2ccccc12 (stereo not given)
inactive: Potency [1] | Potency [4] | outcome [20] | outcome [5] | Potency [6] | outcome [8] | Potency [11] | outcome [19] | Potency [13]

COc1cc(CC(C)N)cc(OC)c1OC (stereo not given)
inactive: Potency [1] | Potency [2] | Potency [3] | outcome [20] | outcome [5] | outcome [8] | outcome [9] | activity, negative = cell killing [14, 24] -12% | activity, negative = cell killing [14, 25] -16.2%
active: Potency [6] 15.8 µM | Potency [7] 1.58 µM | Potency [11] 2.51 µM | Potency [12] 0.708 µM

CCCCCCCCCC(=O)O[C@H]1CC[C@H]2[C@@H]3CCC4=CC(=O)CC[C@@H]4[C@H]3CC[C@]12C
inactive: Potency [1] | Potency [2] | Potency [4] | outcome [20] | outcome [5] | Potency [6] | Potency [7] | outcome [8] | outcome [9] | Potency [10] | Potency [11] | outcome [19] | Potency [12] | Potency [13] | activity, negative = cell killing [14, 21] -3.32% | activity, negative = cell killing [14, 22] -5.94% | Potency [15]

COC1CC(=C(c2cccs2)c2cccs2)C[N+](C)(C)C1 (stereo not given)
active: Potency [1] 7.5 µM | Potency [3] 11.9 µM
inactive: Potency [4] | outcome [20] | Potency [6] | outcome [8] | outcome [9] | Potency [10] | outcome [19] | Potency [12] | Potency [13] | Potency [15]

CC(C)c1c(CN(C)C(C)Cc2ccccc2)n(C)n(-c2ccccc2)c1=O (stereo not given)
active: Potency ([14]; tumour line A) 11.2 µM
inactive: Potency [1] | Potency [2] | Potency [3] | Potency [4] | outcome [5] | Potency [6] | Potency [7] | outcome [8] | outcome [9] | Potency [11] | outcome [19] | Potency [12] | Potency [13] | activity, negative = cell killing ([14]; at 21.2 µM (top of the series), tumour line B) -20.9% | activity, negative = cell killing ([14]; at 21.2 µM (top of the series), tumour line D) -18.5%

O=c1[nH]oc2c1CCNC2
inactive: Potency [1] | Potency [2] | Potency [3] | Potency [4] | outcome [5] | Potency [6] | Potency [7] | outcome [8] | outcome [9] | Potency [10] | Potency [11] | outcome [19] | Potency [12] | Potency [13] | activity, negative = cell killing [14, 21] -19.5% | activity, negative = cell killing [14, 22] -5.63% | activity, negative = cell killing [14, 23] -27.4% | Potency [15]

O=C1CN=C(c2ccccc2)c2cc([N+](=O)[O-])ccc2N1
inactive: Potency [1] | Potency [2] | Potency [3] | Potency [4] | outcome [5] | Potency [6] | Potency [7] | outcome [8] | outcome [9] | Potency [10] | Potency [11] | outcome [19] | Potency [12] | Potency [13] | activity, negative = cell killing [14, 21] -7.18% | activity, negative = cell killing [14, 22] -17.8% | Potency [15]

CCN(CC)CCc1c[nH]c2ccccc12
inactive: Potency [1] | Potency [3] | Potency [4] | outcome [5] | Potency [6] | Potency [7] | outcome [8] | outcome [9] | Potency [11] | outcome [19] | Potency [12] | Potency [13] | activity, negative = cell killing [14, 24] -10.6% | activity, negative = cell killing [14, 25] -16.4% | Potency [15]
active: Potency ([14]; tumour line A) 63.1 µM
